# From the supplement of paper PMC3342239
# Where a name gives a salt, the structure may show the parent alone.
# Tested on: Saccharomyces cerevisiae
# Assay: fraction of cells in G1 phase (DNA content, flow cytometry); higher = more cells with unreplicated DNA (G1 delay)
# Conditions: temperature: 30 C; YPD; JTY2953 pdr5 snq2 (sensitized); drug added to: actively dividing cells; 6 h
# Summary of the method: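 S. cerevisiae in YPD at 30°C was dosed with library drugs, using a final 20 µg/ml for sensitized JTY2953 diluted 1∶200 from overnight and fixed at 6–7 h, or dosing dividing JTY2953 (fixed at 6 h) and BY4741 (fixed at 4.33 h). Ethanol-fixed, SYTOX Green-stained cells were read by flow cytometry (10,000 events). The G1 fraction is taken as the Dean-Jett-Fox G1 peak area divided by the G1 and G2/M areas combined.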
row,SMILES,fraction of cells in G1 phase
1,Clc1ccc(COC(Cn2ccnc2)c2ccc(Cl)cc2Cl)c(Cl)c1 (stereo not given) [Miconazole] (48.0611 µM),0.467
2,COc1ccc(CN2CCN(C(c3ccc(F)cc3)c3ccc(F)cc3)CC2)c(OC)c1OC [Lomerizine HCl] (42.685 µM),0.558
3,CN1CCC[C@@H]1CCO[C@](C)(c1ccccc1)c1ccc(Cl)cc1 [Clemastine fumarate] (58.1564 µM),0.585
4,Clc1ccc(CO/N=C(\Cn2ccnc2)c2ccc(Cl)cc2Cl)c(Cl)c1 [Oxiconazole nitrate] (46.6053 µM),0.397
5,CC(C)(C)c1ccc(C(O)CCCN2CCC(C(O)(c3ccccc3)c3ccccc3)CC2)cc1 (stereo not given) [Terfenadine] (42.4008 µM),0.324
6,Clc1ccc(Nc2nnc(Cc3ccncc3)c3ccccc23)cc1 [Vatalanib] (57.6664 µM),0.691
7,CC/C(=C(/CC)c1ccc(O)cc1)c1ccc(O)cc1 [Diethylstilbestrol] (74.5271 µM),0.42

# Same assay, conditions: temperature: 30 C; YPD; JTY2953 pdr5 snq2 (sensitized); drug added to: cultures diluted from stationary phase; 6-7 h
row,SMILES,fraction of cells in G1 phase
1,Clc1ccc(COC(Cn2ccnc2)c2ccc(Cl)cc2Cl)c(Cl)c1 (stereo not given) [Miconazole] (48.0611 µM),0.869
2,COc1ccc(CN2CCN(C(c3ccc(F)cc3)c3ccc(F)cc3)CC2)c(OC)c1OC [Lomerizine HCl] (42.685 µM),0.638
3,CN1CCC[C@@H]1CCO[C@](C)(c1ccccc1)c1ccc(Cl)cc1 [Clemastine fumarate] (58.1564 µM),0.66
4,Clc1ccc(CO/N=C(\Cn2ccnc2)c2ccc(Cl)cc2Cl)c(Cl)c1 [Oxiconazole nitrate] (46.6053 µM),0.853
5,CNNCc1ccc(C(=O)NC(C)C)cc1 [Procarbazine HCl] (90.3731 µM),0.49
6,CC(C)(C)c1ccc(C(O)CCCN2CCC(C(O)(c3ccccc3)c3ccccc3)CC2)cc1 (stereo not given) [Terfenadine] (42.4008 µM),0.776
7,Clc1ccc(Nc2nnc(Cc3ccncc3)c3ccccc23)cc1 [Vatalanib] (57.6664 µM),0.699
8,CCN(CC)CCNC(=O)c1cc(Cl)c(N)cc1OC [Metoclopramide HCl] (66.7104 µM),0.493
9,Cc1ccc(/C(=C\CN2CCCC2)c2ccccn2)cc1 [Trans-triprolidine HCl] (71.8389 µM),0.521
10,NC(CO)C(=O)NNCc1ccc(O)c(O)c1O (stereo not given) [Benserazide HCl] (77.7459 µM),0.514
11,CCC(=O)O[C@]1(C(=O)CCl)[C@@H](C)C[C@H]2[C@@H]3CCC4=CC(=O)C=C[C@]4(C)[C@@]3(F)[C@@H](O)C[C@@]21C [Clobetasol propionate] (42.8282 µM),0.526
12,CC(C)NCC(O)COc1cccc2[nH]ccc12 (stereo not given) [Pindolol] (80.5387 µM),0.515
13,CCn1cc(C(=O)O)c(=O)c2cc(F)c(N3CCNCC3)nc21 [Enoxacin] (62.4364 µM),0.512
14,CCOC(=O)C1=C(C)NC(C)=C(C(=O)OC)C1c1cccc([N+](=O)[O-])c1 (stereo not given) [Nitrendipine] (55.4985 µM),0.472
15,CCN1CCCC1CNC(=O)c1cc(S(=O)(=O)CC)c(N)cc1OC (stereo not given) [Amisulpride] (54.1272 µM),0.471
16,C#C[C@]1(O)CC[C@H]2[C@@H]3CCC4=CC(=O)CC[C@@H]4[C@H]3CC[C@@]21CC [Levonorgestrel] (64.009 µM),0.509
17,CN1CCN(C2=Nc3ccccc3Sc3ccc(Cl)cc32)CC1 [Clothiapine] (58.1596 µM),0.431
18,CN(CCOc1ccc(NS(C)(=O)=O)cc1)CCc1ccc(NS(C)(=O)=O)cc1 [Dofetilide] (45.2927 µM),0.551
19,CCCCNC(=O)NS(=O)(=O)c1ccc(C)cc1 [Tolbutamide] (73.9774 µM),0.505

row,SMILES,fraction of cells in G1 phase
1,CC/C(=C(/CC)c1ccc(O)cc1)c1ccc(O)cc1 [Diethylstilbestrol] (74.5271 µM),0.838
2,CC(=O)OCC(=O)NCCCOc1cccc(CN2CCCCC2)c1 [Roxatidine acetate HCl] (57.3977 µM),0.461
3,CC[C@H]1OC(=O)[C@H](C)[C@@H](O[C@H]2C[C@@](C)(OC)[C@@H](O)[C@H](C)O2)[C@H](C)[C@@H](O[C@@H]2O[C@H](C)C[C@H](N(C)C)[C@H]2O)[C@](C)(O)C[C@@H](C)/C(=N\OCOCCOC)[C@H](C)[C@@H](O)[C@]1(C)O [Roxithromycin] (23.8929 µM),0.472
4,C[C@]12C=CC(=O)C=C1CC[C@H]1[C@@H]3C[C@@H](O)[C@](O)(C(=O)CO)[C@@]3(C)C[C@H](O)[C@@]12F [Triamcinolone] (50.7043 µM),0.483
5,COCCOC(=O)C1=C(C)NC(C)=C(C(=O)OC/C=C/c2ccccc2)C1c1cccc([N+](=O)[O-])c1 (stereo not given) [Cilnidipine] (40.6064 µM),0.494
6,O=P(O)(O)C(O)(Cc1cccnc1)P(=O)(O)O [Risedronic acid] (70.6425 µM),0.463
7,CC(C)CN(C[C@@H](O)[C@H](Cc1ccccc1)NC(=O)O[C@H]1CCOC1)S(=O)(=O)c1ccc(N)cc1 [Amprenavir] (39.554 µM),0.472
8,CCN1CCN(C(=O)N[C@@H](C(=O)N[C@@H]2C(=O)N3[C@@H]2SC(C)(C)[C@@H]3C(=O)O)c2ccccc2)C(=O)C1=O [Piperacillin] (38.6425 µM),0.462
9,CN(Cc1ccc(C(C)(C)C)cc1)Cc1cccc2ccccc12 [Butenafine] (62.9964 µM),0.405
10,CC(C)Cc1ccc(C(C)C(=O)O)cc1 (stereo not given) [Ibuprofen] (96.9522 µM),0.575
11,CC1COc2c(N3CCN(C)CC3)c(F)cc3c(=O)c(C(=O)O)cn1c23 (stereo not given) [Ofloxacin] (55.344 µM),0.505
12,COc1c(N2CCNC(C)C2)c(F)cc2c(=O)c(C(=O)O)cn(C3CC3)c12 (stereo not given) [Gatifloxacin] (53.276 µM),0.335
13,Nc1cc(-c2ccncc2)c[nH]c1=O [Amrinone] (106.838 µM),0.474
14,C[C@H]1O[C@@H](n2cc(F)c(=O)[nH]c2=O)[C@H](O)[C@@H]1O [Doxifluridine] (81.2358 µM),0.479
15,CN1CCC(=C2c3ccccc3C=Cc3ccccc32)CC1 [Cyproheptadine] (69.5874 µM),0.426
16,CC=CC(=O)N(CC)c1ccccc1C [Crotamiton] (98.3833 µM),0.503
17,COc1c(C)c2c(c(O)c1C/C=C(\C)CCC(=O)OCCN1CCOCC1)C(=O)OC2 [Mycophenolate mofetil] (46.1355 µM),0.513
18,COc1cc(NC(C)CCCN)c2ncccc2c1 (stereo not given) [Primaquine phosphate] (77.1146 µM),0.461
19,O=C1NC(=O)C(c2ccccc2)(c2ccccc2)N1 [Phenytoin] (79.2785 µM),0.535
